Reference: PubChem BioAssay AID463173 (ICCB-Longwood Screening Facility, Harvard Medical School, 2010)
About 4,300 (8.3%) of roughly 52,000 compounds were called active. Cut-off read from the data, not from the text of the source: active = survival mostly below about 52% (no sharp cut-off); inactive = mostly above about 56%. The list comes from a sample in which actives are over-represented; it also holds similar structures and randomly drawn compounds.

test system: DeltatarO mutant; assay: S. aureus survival, RN4220 and DeltatarO strains – OD600, teichoic acid synthesis inhibitors, primary screen (AID 463173); details: S. aureus RN4220 wild type/DeltatarO growth, OD600, 18 h, stronger effect = lower value, screened at 18.75 µg/mL (by protocol)

Structure (SMILES) | survival
Cc1ccc(C(=O)Nc2nnc(S(=O)(=O)N3c4ccccc4CC3C)s2)cc1 (stereo not drawn) | 30% (active)
COc1cc(NC(=O)CC2C(=O)N(c3cccc(C)c3)C(=O)N2Cc2ccco2)cc(OC)c1 (stereo not drawn) | 101% (inactive)
Cc1c(Cl)cccc1-n1ncc(C(=O)Nc2ccc(Br)cc2F)c1C1CCNCC1 | 87% (inactive)
Cc1nn(-c2ccccc2)c(OC(=O)C(C)C)c1Sc1ccccc1 | 48% (inactive)
Cc1cccc(-c2nc(S(=O)(=O)c3ccc(Cl)cc3)c(N3CCCCCC3)o2)c1 | 46% (active)
CC(C)Cn1c(-c2ccc(S(=O)(=O)N3CCOCC3)cc2)csc1=Nc1cc(Cl)ccc1Cl | 82% (inactive)
COc1ccc(NC(=O)CCCSc2nc(-c3ccco3)cc(C(F)(F)F)n2)c(OC)c1 | 16% (active)
COc1ccc(Nc2nc3ccccc3nc2NS(=O)(=O)c2ccc(Cl)cc2)cc1OC | 29% (active)
Cc1cccc(NC(=O)c2c(C)cc(C)nc2SCC(=O)c2ccccc2)c1 | 40% (active)
COc1cc2ccccc2cc1C(=O)Nc1ccc2oc(-c3cc(Br)ccc3Cl)nc2c1 | 75% (inactive)
COc1ccc(Cn2c(=O)sc3ccccc32)cc1 | 74% (inactive)
Oc1c(Br)cc(Br)cc1-c1nc2ccccc2s1 | 126% (inactive)
Cn1nccc1C(=O)NCc1ccc2c(c1)CCN2C(=O)c1ccccc1 | 90% (inactive)
CCOC(=O)c1c(C)[nH]c(C)c1S(=O)(=O)N(C)CC(=O)Nc1ccc(C)cc1Br | 72% (inactive)
CC1CCc2onc(C(=O)Nc3ccc(Cl)cc3)c2C1 (stereo not drawn) | 75% (inactive)
COc1ccc(OC)c(CNC(=O)c2cc3ccc4cccnc4c3[nH]2)c1 | 112% (inactive)
COC(=O)c1cc(NC(=O)c2sc3ncn(Cc4cccc(F)c4)c(=O)c3c2C)cc(C(=O)OC)c1 | 92% (inactive)
Cc1ccc(NC(=O)c2sc3nc(-c4cc5ccccc5oc4=O)[nH]c(=O)c3c2C)c(C)c1 | 39% (active)
Cc1ccc2c(=O)cc(C(=O)Nc3sc4c(c3C(=O)NCC3CCCO3)CCC4)oc2c1 (stereo not drawn) | 71% (inactive)
CCOc1ccc(NC(=O)CCCc2nnc3n(C)c(=O)c4sccc4n23)cc1 | 78% (inactive)
CCOC(=O)C(CC)N1CCN(Cc2ccc(F)cc2)C(=O)C1=O (stereo not drawn) | 85% (inactive)
Cc1cc(Cl)ccc1NC(=O)CN(c1ccccc1Br)S(C)(=O)=O | 55% (inactive)
O=C(Cn1c(=O)nc(-c2ccccc2)c2cc(Cl)ccc21)N1CCN(c2ccc(F)cc2)CC1 | 99% (inactive)
CC(NC(=O)Nc1cc(Cl)ccc1Cl)c1c(-n2cccc2)sc2c1CCCC2 (stereo not drawn) | 72% (inactive)
O=C(NC1CCCCC1)c1ccc(CSc2nc3cccnc3n2Cc2cccc(F)c2)cc1 | 83% (inactive)
CC(C)(C)c1ccc(C(=O)NNc2ncnc3c2cnn3-c2ccccc2)cc1 | 115% (inactive)
COc1cc(NC(=O)CCc2c(C)nn(-c3ccc(N4CCCCC4)nn3)c2C)cc(OC)c1OC | 95% (inactive)
O=C(NCC1CCCO1)C1CCCN1C(=O)Nc1ccc(Cl)cc1 (stereo not drawn) | 84% (inactive)
